One assay concerns the target C19orf26. Kind of assay: pooled miR-30 sensor sort-seq; sequence = guide strand. As to conditions: shRNA.
Regarding TCGCCTGAGTCACACTCGTGGA, the sensor-assay potency score (higher = more potent) was -1.57.
On the same count and under the same terms, the figure for TTCCACTTCTTGACCTTGAAAT is -1.35; for TTCTTGACCTTGAAATAGGGGC it is -0.421.
Same read-out and setting: the figure for TCGTGGATGGTGACAATCTTGA is -1.35.
On the same count and under the same terms, the same measure for TTGACCTTGAAATAGGGGCTGG: -0.605; for TTGTCCAGGTAGGTGGTGGTGG: -0.893.
In the case of TGAGTCACACTCGTGGATGGTG, the sensor-assay potency score (higher = more potent) was -0.617.
On the same count and under the same terms, the same measure for TTGTCCTGCGTCTTGCGGCTCT: -0.61; for TTGCAGAGGAGCAGGACGCCAG: -1.16.

A further assay deals with C19orf33. The assay is described as above. Particulars: shRNA.
In turn, ACATCCGTGTCCGAATCGCTGG had a sensor-assay potency score (higher = more potent) of -1.43.
TCCGAATCGCTGGAGCTGCTGC came in with a sensor-assay potency score (higher = more potent) of -0.94.
On the same count and under the same terms, the same measure for TTCACTTTGGGCTTCTTGGCCT: -0.157.
Same read-out and setting: the same measure for TCTCGTGCTGCTTGGAGCCAGC: -1.2; for TTCTCCTTCTTCTTCACTTTGG: -0.173.
Same read-out and setting: the same measure for ATCCGTGTCCGAATCGCTGGAG: -0.418.
AAGAGCTGTGGTGTCCTTGCTT showed a sensor-assay potency score (higher = more potent) of 0.114.
Take TCCGTGTCCGAATCGCTGGAGC: the sensor-assay potency score (higher = more potent) is -1.74.
On the same count and under the same terms, the figure for TTCTTCTTCACTTTGGGCTTCT is 0.272; for AACTTTGTGGGGACTGAGCTTG it is -0.364.
In turn, TCTCCTTCTTCTTCACTTTGGG gave a sensor-assay potency score (higher = more potent) of -0.407.
Same read-out and setting: the figure for TGAGCTTGGGATCTCCCCCGTG is -0.899.

For another assay, the target named is C19orf43. The assay is described as above. As to conditions: shRNA.
With TTGAACAGCTCCAGGAAGCTGC, the sensor-assay potency score (higher = more potent) is -0.652.
Still for that read-out and setting: the same measure for AACAGCTCCAGGAAGCTGCCGT: -0.55; for TACTTGTTAATACCTCATCCTC: -0.735.
Same read-out and setting: the same measure for TTGGCTACTATTCCCGTCTTGA: 0.118; for TAATACCTCATCCTCCGTCTTC: -0.695.
Still for that read-out and setting: the same measure for TTTATCATCGTCACCGCACTGG: 0.198; for TTGGCGAACAAGTTCACGCCGC: -0.437; for TGTTCTATGAAGTCTCACGAGG: -1.02.
Regarding TTGAGGGCTAGTTTGTTCCCGC, the sensor-assay potency score (higher = more potent) was -0.869.
In turn, TAAATAGTTATGTACATCGCAG displayed a sensor-assay potency score (higher = more potent) of -0.74.
In turn, TTATCATCGTCACCGCACTGGT registered a sensor-assay potency score (higher = more potent) of -1.04.
On the same count and under the same terms, the same measure for ATCATCGTCACCGCACTGGTGA: -0.305.

The target in a further assay is C19orf48. The description is as above. As to conditions: shRNA.
As for TGTCCTTGAGAGCCAGGCCCAG, the sensor-assay potency score (higher = more potent) was -1.6.
For the sequence TCTCCTGGGTGTGTGGCTCAGC, the sensor-assay potency score (higher = more potent) was -0.768.
The same measure, in the same setting: the figure for AAGTCCTTGTGCACTGGGTTGG is -0.738; for TTATCCACCTTCTCCTGGGTGT it is -0.455.
On to TGGAGCACCAGGCCAGGCGGTG, for which the sensor-assay potency score (higher = more potent) is -1.89.
Same read-out and setting: the same measure for TTGTGCACTGGGTTGGGTCCCA: -0.4; for TTCTGGCCTGCTTCACCCCTGG: -0.772.
Further: reference of the scale not given here.
